This passage reports composite z-score, z-score and composite Z-score results from PubChem BioAssay.

For experiment [1], the system named is Human papillomavirus type 1a protein E7 (residues 44-93). In words: small molecules binding HPV E7 44-93 – biochemical, small-molecule microarray, residues 44-93, 635 nm fluorescence, primary screen (AID 1108).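 Also: E7 fragment applied at 1 µg/mL in TBST for 1 h at 4 C; score combines spot fluorescence with its signal to noise ratio.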 As to conditions: fluorescence 635 nm, higher = more signal.
A short description of experiment [2]: hepatitis C replication reporter changes, two-sided – Huh7 cells, luciferase reporter, HCV replication inhibitor project, primary screen (AID 1109).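 Also: huh7 hepatoma cells harbouring a luciferase neomycin HCV replicon reporter; luciferase luminescence as measure of HCV replicon replication; test concentration not given here.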 As to conditions: Huh7 HCV replicon luciferase reporter, 48 h; higher = more signal. A general note: A reporter such as luciferase makes a cellular process visible.
Experiment [3] addresses Left-right determination factor 2 (Homo sapiens) (UniProt O00292). The experiment in a line: small molecules binding LEFTY2 protein – biochemical, small-molecule microarray, 635 nm fluorescence scan, primary screen (AID 1110). As to conditions: higher = more signal.
Experiment [4] addresses Calmodulin-1 (Homo sapiens) (UniProt P0DP23). The experiment in a line: small molecules binding calmodulin-1 with EGTA – biochemical, small-molecule microarray, Cy5-labelled CALM1, profiling panel (AID 1111).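 Also: labelled calmodulin applied in Tris saline Tween buffer holding calcium plus EGTA and DTT.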 The note with it: Cy5-CALM1 binding fluorescence, higher = more signal.
The target is the same in experiment [5]. In words: small molecules binding Ca-loaded calmodulin-1 – biochemical, small-molecule microarray, Cy5-labelled CALM1, plus calcium, artefact control for SMM control-protein annotation, profiling panel (AID 1112).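 Also: score merges spot fluorescence with signal to noise from triplicate slides.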 The note with it: Cy5-CALM1 binding fluorescence, higher = more signal.
Experiment [6] is described as follows: probe aWnt5a binding to arrayed compounds – biochemical, biotinylated probe, 635/667 nm fluorescence, primary screen (AID 1113).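 Also: score merges 667 nm fluorescence intensity with signal-to-noise per printed feature.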 As to conditions: small-molecule microarray, higher = more signal.
Experiment [7] is described as follows: probe aShh binding to arrayed compounds – biochemical, biotinylated probe, 635/667 nm fluorescence, primary screen (AID 1114).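 Also: probe is biotin-labelled aShh protein from a stem cell growth factor screen; measures binding of labelled protein to compounds printed on the slide; score merges feature fluorescence at 667 nm with signal-to-noise.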 As to conditions: small-molecule microarray, higher = more signal.
The nature of experiment [8]: probe aNog binding to arrayed compounds – biochemical, biotinylated probe, 635/667 nm fluorescence, primary screen (AID 1115).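 Also: probe is biotinylated aNog protein used at 0.15 µg/mL for 1 h at 4 C; z-score combines 667 nm fluorescence of each spot with its signal to noise.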 The note with it: small-molecule microarray, higher = more signal.
The target of experiment [9] is Torsin-1A-interacting protein 1 (Homo sapiens) (UniProt Q5JTV8). The experiment in a line: compound microarray binding of lysate hLAP1 – cell lysate, small-molecule microarray, COS7 lysate, 635/667 nm fluorescence, primary screen (AID 1116). The note with it: 635 nm fluorescence, higher = more signal.
For experiment [10], the target named is Alpha-bungarotoxin (Bungarus multicinctus) (UniProt P60615). In words: compounds binding labelled alpha-BTX control protein – biochemical, small-molecule microarray, Alexa647 label, 635/667 nm fluorescence, artefact control for SMM control protein annotation, profiling panel (AID 1117). The note with it: alpha-BTX-A647 binding fluorescence, higher = more signal.

A further experiment deals with Albumin (Bos taurus) (UniProt P02769). The experiment in a line: compounds binding labelled BSA control protein – biochemical, small-molecule microarray, Alexa647 label, 635/667 nm fluorescence, artefact control for SMM control protein annotation, profiling panel (AID 1118).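 Also: score merges 667 nm emission intensity and signal-to-noise per printed compound spot.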 The note with it: BSA-A647 binding, fluorescence 635 nm, higher = more signal.
A short description of experiment [11]: probe aXIP binding to arrayed compounds – biochemical, NeuroSMM set, 635/667 nm fluorescence, primary screen (AID 1119).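 Also: probe is the protein aXip251-270 applied at 1 µg/mL to compound-printed slides; binding of probe to printed compounds measured as 667 nm fluorescence plus signal to noise.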 The note with it: small-molecule microarray, higher = more signal, called active from +8 up or from −8 down.
A short description of experiment [12]: probe aNOTCH3 binding on compound microarray – biochemical, small-molecule microarray, 635/667 nm fluorescence, primary screen (AID 1120).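 Also: probe is a biotin-tagged antibody raised against NOTCH3 rather than NOTCH3 protein; score merges spot fluorescence near 667 nm with spot signal to noise.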 As to conditions: higher = more signal.
Experiment [13] in a line: probe aNOTCH2 binding on compound microarray – biochemical, small-molecule microarray, 635/667 nm fluorescence, primary screen (AID 1121).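 Also: score merges feature fluorescence read at 667 nm with its signal to noise.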 As to conditions: higher = more signal.
Experiment [14] has as its target Carbonic anhydrase 2 (Homo sapiens) (UniProt P00918). In words: compounds binding carbonic anhydrase 2 – biochemical, small-molecule microarray, Alexa647-labelled CAII, profiling panel (AID 1122). As to conditions: CAII-A647 binding fluorescence, higher = more signal.
The nature of experiment [15]: COS7 lysate on small-molecule microarray, probe aHis, 635 nm (AID 1123).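 Also: z-score combines 667nm fluorescence intensity with signal-to-noise per printed compound spot.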 The note with it: COS7 cell lysate, fluorescence, higher = more signal.
Experiment [16] can be described thus: probe aLAP1 signal on lysate-treated microarray – cell lysate, small-molecule microarray, COS7 lysate, primary screen (AID 1124).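 Also: lysate comes from COS7 cells expressing LAP1 and is applied at 0.3 µg/mL; score merges spot fluorescence near 667 nm with signal-to-noise over triplicate slides.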 As to conditions: probe aLAP1, fluorescence, higher = more signal.
The test system of a further experiment is Sam68 (KHDRBS1). In words: compounds binding KHDRBS1 protein – biochemical, small-molecule microarray, 635 nm fluorescence, primary screen (AID 1125).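 Also: score merges 667 nm channel intensity with signal to noise over triplicate slides.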 As to conditions: higher = more signal.
The test system of experiment [17] is Chordin-like protein 2 (CHRDL2). In words: compounds binding chordin-like 2 – biochemical, small-molecule microarray, 635 nm fluorescence, primary screen (AID 1126).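 Also: printed compound slides probed with Chrdl2 protein at 4 µg/mL for 1 h at 4 C; score merges 667 nm emission intensity with signal to noise over three replicate slides.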 The note with it: fluorescence 635 nm, higher = more signal.
Experiment [18] concerns the target Concanavalin-A (Canavalia ensiformis) (UniProt P02866). The experiment in a line: compounds binding concanavalin A lectin – biochemical, small-molecule microarray, Alexa647 label, 635 nm, artefact control for SMM control protein annotation, primary screen (AID 1127).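 Also: z combines 667 nm emission intensity with signal-to-noise across three replicate slides.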 As to conditions: ConA-A647 binding fluorescence, higher = more signal.

Active and inactive are the calls of the source.

Chain of Left-right determination factor 2 (Homo sapiens) (O00292 whole entry, looked up): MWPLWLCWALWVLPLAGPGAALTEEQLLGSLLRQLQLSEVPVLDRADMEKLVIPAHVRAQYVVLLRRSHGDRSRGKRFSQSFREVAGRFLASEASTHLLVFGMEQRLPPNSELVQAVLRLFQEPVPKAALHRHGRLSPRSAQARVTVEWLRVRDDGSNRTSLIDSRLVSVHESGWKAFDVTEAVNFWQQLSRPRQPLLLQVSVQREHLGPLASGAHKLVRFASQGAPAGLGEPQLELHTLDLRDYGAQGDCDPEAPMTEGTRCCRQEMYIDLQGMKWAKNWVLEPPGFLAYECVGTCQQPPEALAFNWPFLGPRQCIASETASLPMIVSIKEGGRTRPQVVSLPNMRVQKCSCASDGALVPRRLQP
Chain of Albumin (Bos taurus) (P02769 whole entry, looked up): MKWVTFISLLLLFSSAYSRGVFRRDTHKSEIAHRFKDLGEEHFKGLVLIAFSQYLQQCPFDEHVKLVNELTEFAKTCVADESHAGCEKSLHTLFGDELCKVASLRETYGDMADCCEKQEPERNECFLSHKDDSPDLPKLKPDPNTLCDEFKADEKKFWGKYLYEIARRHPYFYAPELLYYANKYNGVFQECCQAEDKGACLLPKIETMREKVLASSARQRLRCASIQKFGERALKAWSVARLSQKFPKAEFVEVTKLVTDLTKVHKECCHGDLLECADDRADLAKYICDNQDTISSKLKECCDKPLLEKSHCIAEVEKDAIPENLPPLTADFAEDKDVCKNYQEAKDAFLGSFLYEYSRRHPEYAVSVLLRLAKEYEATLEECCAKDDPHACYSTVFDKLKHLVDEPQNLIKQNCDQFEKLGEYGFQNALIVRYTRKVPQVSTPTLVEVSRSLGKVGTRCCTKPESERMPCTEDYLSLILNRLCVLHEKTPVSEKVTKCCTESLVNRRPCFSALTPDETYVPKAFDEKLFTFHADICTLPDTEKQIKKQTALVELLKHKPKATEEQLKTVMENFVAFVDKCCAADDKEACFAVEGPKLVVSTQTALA
Chain of Concanavalin-A (Canavalia ensiformis) (P02866 whole entry, looked up): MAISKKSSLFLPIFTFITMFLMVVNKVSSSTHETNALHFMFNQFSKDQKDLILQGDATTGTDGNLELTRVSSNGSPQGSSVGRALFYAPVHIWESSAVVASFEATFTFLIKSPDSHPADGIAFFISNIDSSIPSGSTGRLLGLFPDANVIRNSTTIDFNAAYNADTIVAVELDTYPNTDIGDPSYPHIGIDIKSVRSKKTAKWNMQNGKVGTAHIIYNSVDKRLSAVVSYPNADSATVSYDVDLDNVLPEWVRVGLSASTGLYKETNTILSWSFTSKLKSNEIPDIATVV
Chain of Alpha-bungarotoxin (Bungarus multicinctus) (P60615 whole entry, looked up): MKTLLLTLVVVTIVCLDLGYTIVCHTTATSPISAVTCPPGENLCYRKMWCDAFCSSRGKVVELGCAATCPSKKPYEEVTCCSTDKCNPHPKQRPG
Chain of Torsin-1A-interacting protein 1 (Homo sapiens) (Q5JTV8 whole entry, looked up): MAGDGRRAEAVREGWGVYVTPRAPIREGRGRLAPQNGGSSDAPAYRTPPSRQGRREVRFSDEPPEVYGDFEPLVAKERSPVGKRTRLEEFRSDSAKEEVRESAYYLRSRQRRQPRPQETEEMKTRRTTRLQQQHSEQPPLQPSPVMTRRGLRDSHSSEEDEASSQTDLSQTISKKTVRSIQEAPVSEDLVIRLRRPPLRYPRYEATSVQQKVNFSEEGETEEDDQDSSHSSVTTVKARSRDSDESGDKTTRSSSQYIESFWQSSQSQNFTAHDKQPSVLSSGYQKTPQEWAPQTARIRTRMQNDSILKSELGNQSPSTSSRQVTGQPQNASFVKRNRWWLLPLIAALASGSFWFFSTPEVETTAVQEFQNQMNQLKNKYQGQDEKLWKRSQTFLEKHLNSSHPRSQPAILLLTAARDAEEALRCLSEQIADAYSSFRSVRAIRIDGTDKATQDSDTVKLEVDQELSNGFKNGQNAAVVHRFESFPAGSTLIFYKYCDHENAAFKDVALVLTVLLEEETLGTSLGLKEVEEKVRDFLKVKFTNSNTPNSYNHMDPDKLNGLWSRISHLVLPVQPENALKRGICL

`COCCOC(=O)N1C(=O)[C@@]2(c3cc(C#CC4=CCCCC4)ccc31)[C@H](C(=O)Nc1nc3ccccc3s1)[C@H]1C(=O)O[C@H](c3ccccc3)[C@H](c3ccccc3)N1[C@@H]2c1ccccc1OCCO`: the composite z-score was 1.42 in [1]; 0.938 in experiment [3]; 0.738 in experiment [4]; 0.417 in experiment [5]; 0.332 in experiment [6]; 0.126 in experiment [7]. Besides, the composite z-score is 1.21 in experiment [8]; 0.512 in [9]; 0.858 in [10]; 0.657 in the experiment with Albumin (Bos taurus); 0.757 in [12]; 0.248 in [13]. Besides, the composite z-score in experiment [14] was 0.188; in experiment [15], 1.1; in [16] it was -0.123; with Sam68 (KHDRBS1) it was 1.13; in experiment [17], 0.367; in experiment [18], 1.14. Besides, the z-score in [2] was -1.66. The composite Z-score in experiment [11] is -0.478 (inactive).

Take `CN1C(=O)C2C=CC(C(O)C3=C[C@H]4C[C@@H](C3)C4(C)C)N(Nc3ccccc3)C2C1=O` (stereo not given in full): the composite z-score in [1] is 1.41; in [3] it was 0.269; in experiment [4], 0.18; in [5], -0.162; in experiment [6], 0.14; in experiment [7], 0.13. For the same molecule, the composite z-score was 0.612 in [8]; 0.802 in [9]; 0.647 in experiment [10]; 0.566 in the experiment with Albumin (Bos taurus); 0.169 in experiment [12]; -0.0712 in experiment [13]. Besides, the composite z-score is 0.645 in [14]; 1.75 in [15]; -0.678 in [16]; 1.31 with Sam68 (KHDRBS1); 0.307 in experiment [17]; 0.782 in experiment [18]. The same molecule displayed a z-score in experiment [2] of -0.181. The composite Z-score in experiment [11] was -0.636 (inactive).

Consider `C=CC[C@]12N=C(c3ccc(OCCCO)cc3)O[C@H]1c1ccccc1N(Cc1ccccc1)C2=O`, for which the composite z-score was 0.0023 in experiment [1]; 0.192 in experiment [3]; -0.162 in experiment [4]; 0.438 in [5]; 0.0032 in experiment [6]; -0.0146 in experiment [7]. Also, the composite z-score in experiment [8] was 0.472; in [9], 1.9; in experiment [10] it was 1.51; in the experiment with Albumin (Bos taurus), -0.0059; in experiment [12], 0.0225; in experiment [13] it was -0.078. In addition, the composite z-score was 0.669 in experiment [14]; 2.12 in experiment [15]; 0.38 in experiment [16]; 0.98 in the experiment on Sam68 (KHDRBS1); 0.317 in experiment [17]; 0.385 in [18]. In [2], the z-score was -2.57. Further, the composite Z-score in [11] is 1.2 (inactive).

With `COc1cc2c(cc1OC)CN(C(=O)[C@H]1[C@@H]3C(=O)O[C@@H](c4ccccc4)[C@@H](c4ccccc4)N3[C@@H](c3ccc(O)cc3)[C@]13C(=O)Nc1ccc(C#CCNC(N)=O)cc13)CC2`, the composite z-score was -0.208 in experiment [1]; 0.264 in experiment [3]; -0.123 in experiment [4]; 0.0061 in experiment [5]; -0.0403 in experiment [6]; 0.0141 in experiment [7]. For the same molecule, the composite z-score was -0.198 in experiment [8]; -0.0992 in [9]; -0.0782 in experiment [10]; -0.176 with Albumin (Bos taurus); 0.0397 in experiment [12]; -0.165 in [13]. Also, the composite z-score in experiment [14] was 0.169; in [15] it was 0.103; in experiment [16], 0.523; with Sam68 (KHDRBS1), -0.0579; in [17], 0.702; in experiment [18] it was 0.212. Moreover, the z-score in experiment [2] is -0.145. Also, the composite Z-score in [11] was -0.136 (inactive).

In the case of `CC(C)(C)OC(=O)CC[C@@]1(C(=O)NCC(O)CO)N=C(c2ccc(OCCCO)cc2)O[C@@H]1c1ccccc1N=[N+]=[N-]` (stereo not given in full), the composite z-score in [1] was 1.47; in [3] it was -0.586; in experiment [4], 1.67; in experiment [5] it was 0.414; in experiment [6] it was 0.0279; in experiment [7], 0.13. For the same molecule, the composite z-score amounted to 1.71 in experiment [8]; 2.29 in experiment [9]; 1.6 in experiment [10]; 0.866 with Albumin (Bos taurus); 0.183 in experiment [12]; 0.0083 in experiment [13]. Besides, the composite z-score in [14] is 0.741; in experiment [15] it was 3.53; in [16] it was 0.537; with Sam68 (KHDRBS1), 1.16; in experiment [17], -0.121; in experiment [18], 1.2. In experiment [2], this molecule came in with a z-score of 0.0173. Also, the composite Z-score in [11] was 0.559 (inactive).
